Where “and” joins values, the source holds several entries; their conditions need not be identical. Identical values can stand only once. Inconclusive results are not listed. The source holds several records for some structures; these can differ, active in one and inactive in another. Calls of active or inactive are those of the source. Calls come from the whole dose curve; as a rule, active = well fitted curve in the direction sought with a large enough effect; inconclusive = small, poorly fitted or top-dose-only effect, or another doubt; inactive = no such curve, though single readings can be large; an effect the other way counts as inactive or inconclusive.
Columns and labels:
[1] = test system: Hek293T; experiment: Primary qHTS to identify gynecologic anti-cancer compounds using libraries of approved drugs and bioactive compounds (AID 1345084); conditions: Gynecologic cancer cell panel viability, ATPlite luminescence, 48 h, control line for the selectivity index; series mostly up to 57.5 µM; note: nearly all actives have a fitted effect of over 55% in size
Summary of the method: (§1)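 48 h compound exposure at 37 C, 5% CO2; five-point qHTS. ATPlite luminescence readout of cell ATP.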

[2] = test system: JEG-3; experiment: as above; conditions: Gynecologic cancer cell panel viability, ATPlite luminescence, 48 h; series mostly up to 57.5 µM
Summary of the method: as §1

[3] = test system: OV90; experiment: as above; conditions: Gynecologic cancer cell panel viability, ATPlite luminescence, 48 h; series mostly up to 57.5 µM
Summary of the method: as §1

[4] = test system: PA-1; experiment: as above; conditions: Gynecologic cancer cell panel viability, ATPlite luminescence, 48 h; series mostly up to 57.5 µM
Summary of the method: as §1

[5] = test system: SKOV3; experiment: as above; conditions: Gynecologic cancer cell panel viability, ATPlite luminescence, 48 h; series mostly up to 57.5 µM
Summary of the method: as §1

[6] = test system: Tov-21-G; experiment: as above; conditions: Gynecologic cancer cell panel viability, ATPlite luminescence, 48 h; series mostly up to 57.5 µM
Summary of the method: as §1

[7] = test system: Tov112D; experiment: as above; conditions: Gynecologic cancer cell panel viability, ATPlite luminescence, 48 h; series mostly up to 57.5 µM
Summary of the method: as §1

[8] = Drug repurposing screens with cells derived from glioblastoma tumor samples (AID 1345199); conditions: GBM patient neurospheres viability, ATP luminescence, 48 h; note: nearly all actives have a fitted effect of over 40% in size; note: potency is the fitted concentration of half-maximal effect
Summary of the method: (§2)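 Four patient lines of CD133+ GBM neurospheres were screened at several concentrations; hits were retested in those lines plus three slower-growing GBM lines, using 48-hour treatment and ATP-based viability.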

[9] = test system: astro; experiment: as above; conditions: viability, ATP luminescence, 48 h; series mostly up to 45.9 µM
Summary of the method: as §2

[10] = at 45.9 µM (top of the series), tumour line B
[11] = at 45.9 µM (top of the series), tumour line D
[12] = at 46 µM (top of the series), tumour line A
[13] = at 46.1 µM (top of the series), tumour line C
[14] = at 20 µM (top of the series), tumour line C
[15] = at 21.2 µM (top of the series), tumour line B
[16] = at 21.2 µM (top of the series), tumour line D
% is set by controls: 0 for no effect and ±100 for the full control effect.

CCN[C@@H]1C[C@H](N)[C@@H](OC2OC(CN)=CCC2N)[C@H](O)[C@H]1O[C@H]1OC[C@](C)(O)[C@H](NC)[C@H]1O (some centres not stated)
inactive: activity change, negative = cytotoxicity [1] 3.5% [at 0.462 µM] | activity change, negative = cytotoxicity [2] 13.2% [at 0.462 µM] | activity change, negative = cytotoxicity [3] -4.98% [at 0.462 µM] | activity change, negative = cytotoxicity [4] 0.807% [at 0.462 µM] | activity change, negative = cytotoxicity [5] -8.65% [at 0.462 µM] | activity change, negative = cytotoxicity [6] 7.74% [at 0.462 µM] | activity change, negative = cytotoxicity [7] -3.87% [at 0.462 µM] | activity, negative = cell killing [8, 10] -4.35% | activity, negative = cell killing [8, 11] 14.1% | activity, negative = cell killing [8, 12] -22.3% | activity, negative = cell killing [8, 13] -13.2% | Potency [9]

CC(=O)O[C@]1(C(C)=O)CC[C@H]2[C@@H]3C=C(Cl)C4=CC(=O)CC[C@]4(C)[C@H]3CC[C@@]21C
inactive: Potency [1] | Potency [2] | Potency [3] | Potency [4] | Potency [5] | Potency [6] | Potency [7] | activity, negative = cell killing [8, 10] -21.1%

COc1ccc(CN(CCN(C)C)c2ncccn2)cc1
inactive: Potency [1] | Potency [2] | Potency [3] | Potency [4] | Potency [5] | Potency [6] | Potency [7] | activity, negative = cell killing [8, 10] -6.69% | activity, negative = cell killing [8, 13] -7.28%

CC(=O)Nc1ccc(S(=O)(=O)Nc2ccc([N+](=O)[O-])cc2)cc1
inactive: Potency [1] | Potency [2] | Potency [3] | Potency [4] | Potency [5] | Potency [6] | Potency [7] | activity, negative = cell killing [8, 10] -8.95% | activity, negative = cell killing [8, 11] -28.3% | activity, negative = cell killing [8, 13] 10.9%

CC(=O)Nc1ccc(CC(=O)O)cc1
inactive: Potency [1] | Potency [2] | Potency [3] | Potency [4] | Potency [5] | Potency [6] | Potency [7] | activity, negative = cell killing [8, 10] 0.59% | activity, negative = cell killing [8, 11] -5.02% | activity, negative = cell killing [8, 12] -20.1% | activity, negative = cell killing [8, 13] 3.56% | Potency [9]

COc1ccc(CCN(C)CCCN2CCc3cc(OC)c(OC)cc3CC2=O)cc1OC
active: Potency ([8]; tumour line A) 28.2 µM
inactive: Potency [1] | Potency [2] | Potency [3] | Potency [4] | Potency [5] | Potency [6] | Potency [7] | activity, negative = cell killing [8, 10] -2.1% | activity, negative = cell killing [8, 11] -12.6% | activity, negative = cell killing [8, 13] -18% | Potency [9]

N#CCC(=O)NN
inactive: Potency [1] | Potency [2] | Potency [3] | Potency [4] | Potency [5] | Potency [6] | Potency [7] | activity, negative = cell killing [8, 10] -9.6% | activity, negative = cell killing [8, 11] -5.43% | activity, negative = cell killing [8, 12] -40.8% | activity, negative = cell killing [8, 13] -7.01% | Potency [9]

C[C@@H](O)[C@H]1C(=O)N2C(C(=O)O)=C(S[C@@H]3CN[C@H](CNS(N)(=O)=O)C3)[C@H](C)[C@H]12
inactive: Potency [1] | Potency [2] | Potency [3] | Potency [4] | Potency [5] | Potency [6] | Potency [7] | activity, negative = cell killing [8, 10] -1.99% | activity, negative = cell killing [8, 11] 1.38% | activity, negative = cell killing [8, 12] -14.9% | activity, negative = cell killing [8, 13] -16.7% | Potency [9]

CN(Cc1ccc(C(C)(C)C)cc1)Cc1cccc2ccccc12
active: Potency ([8]; tumour line A) 22.4 µM | Potency ([8]; tumour line B) 12.6 µM | Potency ([8]; tumour line D) 22.4 µM
inactive: Potency [1] | Potency [2] | Potency [3] | Potency [4] | Potency [5] | Potency [6] | Potency [7] | activity, negative = cell killing [8, 10] -23.3% | activity, negative = cell killing [8, 13] -13.6% and -21.7% | Potency [9]

CCCN(CCC)S(=O)(=O)c1ccc(C(=O)O)cc1
inactive: Potency [1] | Potency [2] | Potency [3] | Potency [4] | Potency [5] | Potency [6] | Potency [7] | activity, negative = cell killing [8, 10] -5.41% | activity, negative = cell killing [8, 11] 6.49% | activity, negative = cell killing [8, 12] -4.85% | activity, negative = cell killing [8, 13] -7.91% | Potency [9]

Cc1ncc(CO)c(C=O)c1O
inactive: Potency [1] | Potency [2] | Potency [3] | Potency [4] | Potency [5] | Potency [6] | Potency [7] | activity, negative = cell killing [8, 10] 6.81% | activity, negative = cell killing [8, 11] -6.02% | activity, negative = cell killing [8, 12] -26.4% | activity, negative = cell killing [8, 13] 7.46% | Potency [9]

c1ccc(-c2nc[nH]c2-c2ccccc2)cc1
inactive: Potency [1] | Potency [2] | Potency [3] | Potency [4] | Potency [5] | Potency [6] | Potency [7] | activity, negative = cell killing [8, 10] -16.2%

CC(=O)Nc1ccc(OC(=O)c2ccccc2OC(C)=O)cc1
inactive: Potency [1] | Potency [2] | Potency [3] | Potency [4] | Potency [5] | Potency [6] | Potency [7] | activity, negative = cell killing [8, 10] -12.4% | activity, negative = cell killing [8, 11] -13.4% | activity, negative = cell killing [8, 12] -15.3% | activity, negative = cell killing [8, 13] -16.9% | Potency [9]

CCO[C@@H]1O[C@H](C(COCc2ccccc2)OCc2ccccc2)[C@H](OCc2ccccc2)[C@H]1O (some centres not stated)
active: Potency ([8]; tumour line A) 14.1 µM
inactive: Potency [1] | Potency [2] | Potency [3] | Potency [4] | Potency [5] | Potency [6] | Potency [7] | activity, negative = cell killing [8, 14] -1.34% | activity, negative = cell killing [8, 15] -8.94% | activity, negative = cell killing [8, 16] -23.7% | Potency [9]

Cc1cc(-c2ccccc2)nnc1NCCN1CCOCC1
inactive: Potency [1] | Potency [2] | Potency [3] | Potency [4] | Potency [5] | Potency [6] | Potency [7] | activity, negative = cell killing [8, 10] -18.6% | activity, negative = cell killing [8, 11] -4.44% | activity, negative = cell killing [8, 13] -11.7% | Potency [9]
active: Potency ([8]; tumour line A) 12.6 µM

CC(=O)Nc1ccc(OCC(O)CNC(C)C)cc1 (configuration not stated)
inactive: Potency [1] | Potency [2] | Potency [3] | Potency [4] | Potency [5] | Potency [6] | Potency [7] | activity, negative = cell killing [8, 10] -1.74% | activity, negative = cell killing [8, 11] -7.95% | activity, negative = cell killing [8, 12] -46.4% | activity, negative = cell killing [8, 13] -12.1% | Potency [9]

Cc1c(-c2ccccc2)oc2c(C(=O)OCCN3CCCCC3)cccc2c1=O
inactive: Potency [1] | Potency [2] | Potency [3] | Potency [4] | Potency [5] | Potency [6] | Potency [7] | activity, negative = cell killing [8, 14] 10.4% | activity, negative = cell killing [8, 15] -10.2% | activity, negative = cell killing [8, 16] -18.3% | activity, negative = cell killing ([8]; at 21.3 µM (top of the series), tumour line A) -8.03% | Potency [9]

Source: PubChem BioAssay (NCATS)
